Screens: PubChem BioAssay, National Center for Advancing Translational Sciences (NCATS)
TrxR1 substrate = substrates of rat thioredoxin reductase 1; O89049; purified TrxR1 substrate turnover, NADPH consumption readout; Potency, µM (series often up to 114 µM), without a hit: at the highest dose activity change, negative = substrate turnover; 390,000 tested, 0.01% active; further: on the % scale 0 is the no-effect control and ±100 the full control effect; nearly all actives have a fitted effect of over 50% in size
Target sequence (O89049 whole entry, looked up): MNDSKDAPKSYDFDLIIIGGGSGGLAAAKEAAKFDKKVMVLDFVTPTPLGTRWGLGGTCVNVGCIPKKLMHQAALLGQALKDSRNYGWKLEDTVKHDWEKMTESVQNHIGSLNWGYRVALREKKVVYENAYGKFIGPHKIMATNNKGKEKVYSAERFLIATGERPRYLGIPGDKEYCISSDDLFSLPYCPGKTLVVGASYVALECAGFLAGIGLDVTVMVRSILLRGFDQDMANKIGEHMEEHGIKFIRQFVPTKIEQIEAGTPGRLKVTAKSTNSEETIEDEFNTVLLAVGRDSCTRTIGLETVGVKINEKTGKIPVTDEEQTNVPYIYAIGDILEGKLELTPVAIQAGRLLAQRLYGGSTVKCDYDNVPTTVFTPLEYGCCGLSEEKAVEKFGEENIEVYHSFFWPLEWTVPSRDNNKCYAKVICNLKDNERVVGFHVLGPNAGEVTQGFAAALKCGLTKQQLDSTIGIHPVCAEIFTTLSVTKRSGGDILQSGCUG
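Rat TrxR1, dispensed at 90 nM, was prereduced with 400 uM NADPH (final) for 5 min at ~22 deg C, then incubated with compound 15 min before 400 uM selenite. A first-read NADPH fluorescence drop versus no-compound background flagged substrates.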
Mito fusion yeast = blocks mitochondrial division or promotes mitochondrial fusion; S. cerevisiae fusion-defective mutant growth rescue, CellTiterGlo 48 h; Potency, µM (series often up to 46.1 µM), inactives show at the highest dose growth rescue (activation), actives largely listed as activators; 320,000 tested, 0.23% active; AID 485298; further: % of control where 0% means no effect; nearly all actives have a fitted effect of over 45% in size
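S. cerevisiae fusion-defective temperature-sensitive mutants (e.g. fzo1-1, mgm1-5) grown 48 h at 37C in YPEG (ethanol/glycerol non-fermentable) medium with 23 nl compound per well; growth rescue read as CellTiterGlo luminescence.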
mIDH1 inhibitor = blocks human mutant IDH1 R132H enzyme; IDH1-R132H enzyme, NADPH consumption, diaphorase/resazurin fluorescence; 390,000 tested, 0.093% active; AID 602179; O75874; Potency, µM (series often up to 76.6 µM), without a hit: at the highest dose activity change, negative = inhibition, most hits filed as inhibitors; further: on the % scale 0 is the no-effect control and ±100 the full control effect; nearly all actives have a fitted effect of over 65% in size
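IDH1-R132H (0.5 ug/mL dispensed) in pH 7.5 Tris buffer was preincubated 30 min with compound, then given a substrate mix of 0.016 mM NADPH and 2 mM alpha-KG for 80 min at room temperature; remaining NADPH was read by diaphorase/resazurin fluorescence.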
A549 tox = A549 cytotoxicity, counter-screen for Nrf2 inhibitors. A549 ARE-Fluc cells, CellTiter-Fluor viability, 18-24 h. 390,000 tested, 0.16% active. AID 504648. Potency, µM (doses to about 46 µM), for the others: top-dose activity change, negative = cytotoxicity, usual class: inhibitors; further: on the % scale 0 is the no-effect control and ±100 the full control effect
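A549 ARE-Fluc cells in 5% FBS OPTI-MEM, 5000 cells/well, rested 2 h then exposed to compounds in concentration-response for 18-24 h at 37 °C. Viability by CellTiter-Fluor fluorescence (Ex 405/Em 525) after 30 min; luciferase luminescence (BugLite, 15 min, RT) read afterwards.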
rTrxR1 inhibitor = rat TrxR1 inhibition; O89049; recombinant rTrxR1, NADPH fluorescence consumption, selenite substrate; Potency, µM (top dose mostly 114 µM), inactives show at the highest dose activity change, negative = inhibition, actives largely listed as inhibitors; 390,000 tested, 1% active; AID 588453; further: on the % scale 0 is the no-effect control and ±100 the full control effect; nearly all actives have a fitted effect of over 65% in size
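Rat TrxR1 (90 nM in the dispensed reagent) was pre-reduced with 400 uM NADPH for 5 min at room temperature, then incubated with compound for 15 min. After 400 uM selenite was added, NADPH fluorescence (Ex 340/Em 450 nm) was followed for 8 min.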
Nrf2 inh = Nrf2 pathway inhibition; A549 ARE-Fluc reporter, luciferase luminescence, 18-24 h; Potency, µM (highest dose often 46 µM), inactives show top-dose activity change, negative = inhibition, usual class: inhibitors; 360,000 tested, 2.1% active; AID 504444; further: on the % scale 0 is the no-effect control and ±100 the full control effect; nearly all actives have a fitted effect of over 60% in size
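In this cell-based qHTS, ARE-driven firefly luciferase in A549 cells reports Nrf2 activity; the luminescent signal after BugLite lysis is the measured value, with a prior CellTiter-Fluor read for cell health.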
* = called active by the depositor; ? = inconclusive; . = not tested or not shown; [ ] = dose if it differs, or a comment. Shown are actives, neighbours in structure and some others; about 3.1% of the full set was active somewhere. The call rests on the fitted dose curve; in most records, active means well fitted curve in the direction sought with a large enough effect; inconclusive means small, poorly fitted or top-dose-only effect, or another doubt; inactive means no such curve, though single readings can be large; an effect the other way counts as inactive or inconclusive. Potency means the concentration at half of the fitted maximal effect.

SMILES | TrxR1 substrate | Mito fusion yeast | mIDH1 inhibitor | A549 tox | rTrxR1 inhibitor | Nrf2 inh
O=C(CCS(=O)(=O)c1ccc(Br)cc1)NC1CCCC1 | -5% | -1% | 0% | 21% | -2% | 14%
Oc1ccc(N2CCN(c3ncnc4sc(-c5ccccc5)cc34)CC2)cc1 | -2% | 1% | -5% | -16% | 20%[57.1 µM] | 21µM*
COc1ccc(-n2c(-c3ccc(Br)cc3)c[n+]3c2CCc2ccccc2-3)cc1 | -9% | -2% | 7% | -16% | -19% | 8.2µM*
O=C(Cc1csc(-c2ccc(Cl)cc2)n1)Nc1cccc(S(=O)(=O)NC2=NCCC2)c1 | 3% | -3% | 4% | ? | 26% | 23µM*
CSc1ccc(-c2nc3ccc(C)cn3c2Nc2ccccc2C)cc1 | 10% | . | 6% | 8% | 27% | 20%
Cc1ccccc1/C=N/N1C(=O)CSC1=S | -5% | -3% | -1% | -4% | 35µM* | 2%
COc1ccc(-c2cc3nc(-c4ccccc4)cc(N4CCCC(O)C4)n3n2)cc1 (centres undefined) | 187% | ? | -1% | ? | 169% | 13µM*
CC(=O)N1N=C(c2ccc(Br)cc2)OC1(C)CC(=O)Nc1ccccc1 (centres undefined) | 9% | -1% | -2% | ? | 4% | 23µM*
COCCNc1ccc2cc(S(=O)(=O)N3CCCCC3)ccc2n1 | 9%[57.1 µM] | . | -3% | 7% | 1%[57.1 µM] | 26%
COc1ccc(OCCC(=O)Nc2cc(C)on2)cc1 | 6%[57.1 µM] | -2% | 3% | 1% | 12%[57.1 µM] | 2%
O=C(CNC(=O)c1ccccc1)N[C@@H](C(=O)Nc1cc(C(F)(F)F)ccc1Cl)c1ccccc1 | . | . | . | -2% | . | ?
CNS(=O)(=O)c1cccc(C(=O)OCc2cc(C(C)=O)ccc2OC)c1 | 5% | -8% | 2% | -4% | 18%[57.1 µM] | ?
O=C(NCc1cccc(F)c1)c1ccc(-n2cnc3cccnc32)cc1 | -3% | . | 5% | 0% | 6% | -12%
Cc1cccc(N(C(=O)CCC(=O)Nc2cc(C)on2)C(C(=O)NC2CCCC2)c2ccc(C)o2)c1 (centres undefined) | 3% | -4% | -26% | -4% | 0% | ?
Cc1ccc(/C=N/NC(=O)c2ccc(-c3ccccc3)cc2)o1 | 5%[57.1 µM] | 3% | 1% | 0% | 23%[57.1 µM] | -1%
O=[N+]([O-])c1c(NCCCO)cc(N2CCCCCC2)c2nonc12 | -15%[57.1 µM] | 6% | 3% | -28% | -66% | -20%
COC(=O)N1C(=O)[C@@](c2ccc(OC)cc2)(C(C)C)N1C(=O)OC | 4%[57.1 µM] | 1% | -5% | ? | 28µM* | ?
CN=C1NN=C(c2cc(C)n(-c3c(C)n(C)n(-c4ccccc4)c3=O)c2C)CS1 | 1% | 32µM* | 12% | 0% | -11% | 17%
O=C(CCNS(=O)(=O)c1ccc2c(c1)CCN2C(=O)C1CC1)Nc1ccc(Cl)cc1 | -1%[57.1 µM] | . | -6% | 1% | 18%[57.1 µM] | .
Cc1ccc([N+](=O)[O-])cc1N(CC(=O)Nc1ccc(S(=O)(=O)Nc2cccc(C(F)(F)F)c2)cc1)S(C)(=O)=O | -16% | 3% | 1% | ? | 2% | 21µM*
Cc1[nH]n(-c2ncc(-c3ccccc3)s2)c(=O)c1C(c1ccc(Br)cc1)C(C#N)C#N (centres undefined) | -6% | -10% | ? | 2% | 32µM* | 1%
COC(=O)c1sc(N2C(=O)C(O)=C(C(=O)c3ccc(C)o3)C2c2cccs2)nc1C (centres undefined) | -12% | 0% | -4% | ? | ? | 21µM*
CN(C#N)c1nc(N2CCOCC2)nc(N2CCOCC2)n1 | 11%[57.1 µM] | . | 5% | -3% | 12% | ?
O=C(OCc1ccc([N+](=O)[O-])cc1Cl)c1cnccn1 | 5% | 0% | -9% | 8% | 22µM* | -13%
O=C1CCc2cc(S(=O)(=O)Nc3ccc(-c4ccccc4)cc3)ccc2N1 | . | . | . | 2% | . | 12µM*
SMILES | TrxR1 substrate | Mito fusion yeast | mIDH1 inhibitor | A549 tox | rTrxR1 inhibitor | Nrf2 inh
CC(C)(CO)Cc1cc(C(C)(C)C)c(O)c(C(C)(C)C)c1 | ? | ? | -16% | -7% | ? | -5%
CCOc1ccc(-c2cn3c(n2)sc2cc(C(=O)NCCC4=CCCCC4)ccc23)cc1 | 1% | . | 0% | 12% | -3% | ?
O=C(CN1C(=O)NC2(CCCCC2)C1=O)Nc1ccc(Cl)c(S(=O)(=O)N2CCOCC2)c1 | -6% | 1% | -8% | -8% | -7% | 23µM*
COc1ccc(OC)c(-n2nnnc2SCC(=O)Nc2ccc3c(c2)OCCO3)c1 | 13% | -3% | -3% | -12% | 39% | -15%
Cc1cc(C)c(S(=O)(=O)NCC23C=CC(O2)C2C(=O)N(c4ccccc4)C(=O)C23)c(C)c1 (centres undefined) | -13% | -6% | 7% | 2% | 14µM* | 0%
CCCCOC(=O)c1[nH]c2c(c1C)C(=O)CC(c1cc(OC)c(OC)c(OC)c1)C2 (centres undefined) | 6%[57.1 µM] | 8% | 1% | -29% | 14%[57.1 µM] | 13µM*
CN(C)c1ccc(/C=C2\NC(=O)NC2=O)cc1 | -14% | . | . | . | -3% | .
CSc1cccc(Nc2ccc(S(=O)(=O)N3CCOCC3)cc2[N+](=O)[O-])c1 | -5% | 14% | 0% | -10% | 10% | 18µM*
CN1C(=O)c2ccccc2Sc2ccc(NC(=O)NCc3cccc(Cl)c3)cc21 | 7% | . | -4% | 1% | -6% | ?
CCCCCCCCCC[n+]1cccc2cc(Br)ccc21 | -3% | . | . | . | 1% | .
COc1ccc(OCC#CCNC(C)(C)C)cc1 | -5% | -3% | 1% | -7% | -8% | -3%
CN(C)S(=O)(=O)N1CCN(S(=O)(=O)c2ccc(F)cc2)CC1 | 7% | 3% | 5% | -17%[1.84 µM] | 24% | 6%
COc1ccc(C2(c3ccc(OC)cc3)NC(=O)N(CC(=O)NC(C)C)C2=O)cc1 | -1%[57.1 µM] | -7% | -7% | 0% | -1%[57.1 µM] | 5%
O/N=C(/C[n+]1cccc(Br)c1)c1ccc2ccccc2c1 | 9% | . | . | . | -3% | .
CCc1ccc(CNC(=O)c2ccc3nc(C(C)C)oc3c2)cc1 | 2%[57.1 µM] | . | 10% | 2% | 14%[57.1 µM] | .
C=CCn1c(C)c(/C=C/c2cc[n+](C)cc2)c2ccccc21 | -11% | -6% | -3% | -21% | 0% | ?
CS(=O)(=O)N1CCN(c2nc(-c3cccs3)nc3ccccc23)CC1 | -11% | . | . | -5% | -5% | ?
Cn1c(=O)c2c(SCC(=O)N3CCc4ccccc43)nc(-c3cccc(F)c3)nc2n(C)c1=O | 4%[57.1 µM] | . | 0% | 4% | 19%[57.1 µM] | .
CSc1cccc(NS(=O)(=O)c2cn(C)c(C)n2)c1 | -1%[57.1 µM] | . | -9% | 10% | 15%[57.1 µM] | .
NC(=O)c1ccsc1NC(=O)COC(=O)Cc1cccc2ccccc12 | 6% | 9% | 8% | -17% | 19% | 4.1µM*
Cc1ccc(Cl)cc1NS(=O)(=O)c1ccc(-n2cccn2)cc1 | -8%[57.1 µM] | -32% | 8% | ? | 32%[57.1 µM] | 7%
